Compound activity: PubChem, several laboratories
In the library only some 22% were active in any assay of this set; here they are far more common.
CYP2C19 inhib: human CYP2C19 inhibition | AID 778 | 96,000 compounds, 21% hits | CYP2C19 Supersomes, luciferin-H EGE luminescence, 30 min | P33261 | inhibition, % at 5 µM;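 active means CYP2C19 inhibition above a set limit at 5 µM in the primary screen, cut at about 50% in these data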
Target sequence (P33261 whole entry, looked up): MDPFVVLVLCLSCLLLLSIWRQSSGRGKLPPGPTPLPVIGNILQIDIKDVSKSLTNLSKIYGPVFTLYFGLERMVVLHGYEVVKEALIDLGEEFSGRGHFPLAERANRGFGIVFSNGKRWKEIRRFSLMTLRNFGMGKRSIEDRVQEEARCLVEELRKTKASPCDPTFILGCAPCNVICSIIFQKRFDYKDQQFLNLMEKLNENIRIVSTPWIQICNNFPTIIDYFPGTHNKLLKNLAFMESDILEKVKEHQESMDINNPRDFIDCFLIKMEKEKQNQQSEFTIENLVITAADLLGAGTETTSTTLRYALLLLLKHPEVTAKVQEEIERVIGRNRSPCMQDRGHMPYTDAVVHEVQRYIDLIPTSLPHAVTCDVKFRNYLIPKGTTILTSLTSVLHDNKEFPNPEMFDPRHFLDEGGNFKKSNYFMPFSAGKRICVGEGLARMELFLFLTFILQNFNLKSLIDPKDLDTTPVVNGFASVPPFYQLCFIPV
CYP2C9 inhib: blocks human cytochrome P450 2C9; CYP2C9 Supersomes, luciferin-H conversion, luminescence; inhibition, % at 5 µM; 96,000 compounds, 20% hits; AID 777;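 active means blocking of liver enzyme CYP2C9 beyond about 50% at 5 µM, limit read from the data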
CYP2C19 act: activators of human cytochrome P450 2C19; P33261; recombinant CYP2C19, luciferin-H EGE luminescence; hits give high values; 0 = fully inhibited enzyme, 1 = untreated enzyme; activation factor at 5 µM; 96,000 tested, under 10 active;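 active means activation factor of at least 2 at 5 µM in the primary screen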
CYP2C9 act: activators of human CYP2C9 | P11712 | recombinant CYP2C9, luciferin-H conversion, luminescence; hits give high values; factor 1 = untreated enzyme, 0 = blocked | activation factor at 5 µM | 96,000 compounds, 1.4% hits | AID 1024;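 active means activation factor of 2 or more for CYP2C9 at a 5 µM dose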
Measles CPE: protection of cells from measles virus. Measles virus-infected cells, CPE protection, absorbance. protection (pct of control), % at 4 µM. 140,000 compounds, 1.5% hits. AID 841; in the data active means protection mostly above about 24%, no sharp cut-off; inactive means mostly below about 26%
A number is an active result.

What do the screens show for `CCOC(=O)Nc1cc(C)ccc1OC`?
CYP2C19 inhib: inactive; CYP2C9 inhib: inactive; CYP2C19 act: inactive; CYP2C9 act: inactive; Measles CPE: inactive

How did Cc1nn(-c2ccc(F)cc2)c(Cl)c1/C=C(\CCC(=O)O)c1nc2ccccc2s1 do in these assays?
CYP2C19 inhib: inactive; CYP2C9 inhib: inactive; CYP2C19 act: inactive; CYP2C9 act: inactive; Measles CPE: 32

Results for CO/N=C(/CNC(=O)c1cccc(Cl)c1)c1ccc(Cl)cc1 ?
CYP2C19 inhib: 92; CYP2C9 inhib: 68; CYP2C19 act: inactive; CYP2C9 act: inactive; Measles CPE: inactive

How did CN(C)C=Nc1ncc2c3ccccc3n(Cc3ccccc3)c2c1C#N do in these assays?
CYP2C19 inhib: inactive; CYP2C9 inhib: inactive; CYP2C19 act: inactive; CYP2C9 act: inactive; Measles CPE: inactive

What do the screens show for `O=C1[C@@H]2[C@H](C(=O)N1n1cnnc1)[C@H]1C=C[C@@H]2C1`?
CYP2C19 inhib: inactive; CYP2C9 inhib: inactive; CYP2C19 act: inactive; CYP2C9 act: inactive; Measles CPE: inactive

Results for O=C(c1ccc(Cn2c(=O)[nH]c3ccccc3c2=O)cc1)N1CCN(c2ccc(F)cc2)CC1 ?
CYP2C19 inhib: 88.5; CYP2C9 inhib: 62.4; CYP2C19 act: inactive; CYP2C9 act: inactive; Measles CPE: inactive

Results for Clc1ccc(C[n+]2cc(-c3ccccc3)n3c2CCC3)cc1Cl ?
Measles CPE: inactive

What do the screens show for `CN(C)c1ccc(P(=O)(OCc2ccccc2)C(O)c2ccncc2)cc1` (stereo unspecified)?
CYP2C19 inhib: 66; CYP2C9 inhib: 63; CYP2C19 act: inactive; CYP2C9 act: inactive; Measles CPE: inactive

Results for O=C(N/N=C/C=C/c1ccccc1)c1cccc(Br)c1 ?
CYP2C19 inhib: inactive; CYP2C9 inhib: inactive; CYP2C19 act: inactive; CYP2C9 act: inactive; Measles CPE: inactive

Results for CCCN(CCC)c1ccc(CC(=O)NC(C)Cc2ccccc2)cc1 (stereo unspecified) ?
Measles CPE: inactive

What do the screens show for `Cc1occc1-c1nnc(SCC(=O)Nc2ccc3c(c2)OCO3)n1CC1CCCO1` (stereo unspecified)?
CYP2C19 inhib: inactive; CYP2C9 inhib: 60.2; CYP2C19 act: inactive; CYP2C9 act: inactive; Measles CPE: inactive

Results for CCn1cc(C(=O)N2CCN(c3ccccn3)CC2)c2cc(OC)c(OC)cc2c1=O ?
CYP2C19 inhib: inactive; CYP2C9 inhib: 60.5; CYP2C19 act: inactive; CYP2C9 act: inactive; Measles CPE: inactive

How did CC(C)=CC[N+]1(C)CCCCC1 do in these assays?
Measles CPE: inactive

How did CCC(C)NC(=O)c1ccccc1NC(=O)COc1ccc(OC)cc1 (stereo unspecified) do in these assays?
CYP2C19 inhib: 50.7; CYP2C9 inhib: 73.4; CYP2C19 act: inactive; CYP2C9 act: inactive; Measles CPE: inactive

What do the screens show for `COc1ccc(NC(=O)C2CCN(c3cc(C)nc(-c4ccccc4)n3)CC2)cc1`?
CYP2C19 inhib: inactive; CYP2C9 inhib: inactive; CYP2C19 act: inactive; CYP2C9 act: inactive; Measles CPE: inactive

How did Cn1c(=O)oc2cc(S(=O)(=O)Nc3ccc4c(c3)OCCO4)ccc21 do in these assays?
CYP2C19 inhib: inactive; CYP2C9 inhib: inactive; CYP2C19 act: inactive; CYP2C9 act: inactive; Measles CPE: inactive

Results for COc1ccc(-n2c(SCC(=O)Nc3nc(C)cs3)nnc2-c2ccoc2C)cc1 ?
Measles CPE: inactive

What do the screens show for `FC(F)(F)c1cccc(N2CCN(C(=S)NC3CCCC3)CC2)c1`?
CYP2C19 inhib: inactive; CYP2C9 inhib: inactive; CYP2C19 act: inactive; CYP2C9 act: inactive; Measles CPE: inactive

Results for Cc1ccc(C(=O)Oc2cccc(NC(=O)c3cccs3)c2)cc1S(=O)(=O)N1CCOCC1 ?
CYP2C19 inhib: inactive; CYP2C9 inhib: 58; CYP2C19 act: inactive; CYP2C9 act: inactive; Measles CPE: inactive

How did Cc1cccc(NC(=O)C(C)Oc2ccccc2C)n1 (stereo unspecified) do in these assays?
CYP2C19 inhib: 85; CYP2C9 inhib: 61; CYP2C19 act: inactive; CYP2C9 act: inactive; Measles CPE: inactive

What do the screens show for `Cc1cc(S(=O)(=O)N2CCCC2)c(C)s1`?
CYP2C19 inhib: inactive; CYP2C9 inhib: inactive; CYP2C19 act: inactive; CYP2C9 act: inactive; Measles CPE: inactive

How did COC(=O)Nc1ncc(CN2CCc3ccccc3C2)s1 do in these assays?
CYP2C19 inhib: 75.6; CYP2C9 inhib: inactive; CYP2C19 act: inactive; CYP2C9 act: inactive; Measles CPE: inactive

Results for Cc1cccc(-n2ncc3c(N4CC(C)CC(C)C4)ncnc32)c1 (stereo unspecified) ?
CYP2C19 inhib: inactive; CYP2C9 inhib: 81; CYP2C19 act: inactive; CYP2C9 act: inactive; Measles CPE: inactive

How did O=c1c2ccccc2cnn1Cc1n[nH]c(=S)n1-c1ccccc1 do in these assays?
Measles CPE: inactive

Results for CSCCC(NC(=O)c1ccccc1)C(=O)OCC(=O)Nc1ccc(C)c(Cl)c1 (stereo unspecified) ?
CYP2C19 inhib: inactive; CYP2C9 inhib: 82; CYP2C19 act: inactive; CYP2C9 act: inactive; Measles CPE: inactive

How did COc1ccc(NC(=O)C2CC2)cc1NS(=O)(=O)c1ccc(F)cc1 do in these assays?
CYP2C19 inhib: 58.4; CYP2C9 inhib: inactive; CYP2C19 act: inactive; CYP2C9 act: inactive; Measles CPE: inactive

How did Cc1ccc(S(=O)(=O)Cn2nnnc2C(CC(C)C)N2CCN(c3ccc(F)cc3)CC2)cc1 (stereo unspecified) do in these assays?
CYP2C19 inhib: inactive; CYP2C9 inhib: inactive; CYP2C19 act: inactive; CYP2C9 act: inactive; Measles CPE: inactive

Results for CSCCC(NC(=O)c1cc(C(C)(C)C)oc1C)C(=O)O (stereo unspecified) ?
CYP2C19 inhib: inactive; CYP2C9 inhib: inactive; CYP2C19 act: inactive; CYP2C9 act: inactive; Measles CPE: inactive

How did COc1ccc(-c2ccc(SCC(=O)NCc3ccco3)nn2)cc1 do in these assays?
CYP2C19 inhib: inactive; CYP2C9 inhib: inactive; CYP2C19 act: inactive; CYP2C9 act: inactive; Measles CPE: inactive

Results for CCOc1ccc(NC(=O)c2ccccc2OCC(=O)c2ccccc2)cc1 ?
CYP2C19 inhib: 61; CYP2C9 inhib: 88; CYP2C19 act: inactive; CYP2C9 act: inactive; Measles CPE: inactive

What do the screens show for `COCCn1c(C)cc(C(=O)CSc2nc3ccccc3c(=O)n2Cc2ccco2)c1C`?
Measles CPE: inactive

Results for COC(=O)c1ccc(CSc2nc3c(c(=O)n2-c2ccc(C)cc2)SCC3)o1 ?
CYP2C19 inhib: 64.6; CYP2C9 inhib: 93.2; CYP2C19 act: inactive; CYP2C9 act: inactive; Measles CPE: inactive

How did Cc1cc(Cl)c(OCCCN2CCCCC2)c(Br)c1 do in these assays?
Measles CPE: inactive

How did Cc1ccc(S(=O)(=O)N2CCCN(S(=O)(=O)c3ccc(C)c(C)c3)CC2)cc1C do in these assays?
CYP2C19 inhib: inactive; CYP2C9 inhib: inactive; CYP2C19 act: inactive; CYP2C9 act: inactive; Measles CPE: inactive

What do the screens show for `Cc1c(C(=O)NCc2cccnc2)oc2ccccc12`?
CYP2C19 inhib: 63.6; CYP2C9 inhib: inactive; CYP2C19 act: inactive; CYP2C9 act: inactive; Measles CPE: inactive

What do the screens show for `c1ccc2c(c1)OCC(c1csc3ncnc(N4CCCC4)c13)O2` (stereo unspecified)?
CYP2C19 inhib: 99; CYP2C9 inhib: 94; CYP2C19 act: inactive; CYP2C9 act: inactive; Measles CPE: inactive

Results for O=C(COc1cccc2ccccc12)N1c2ccccc2CCc2ccccc21 ?
CYP2C19 inhib: 76; CYP2C9 inhib: 84; CYP2C19 act: inactive; CYP2C9 act: inactive; Measles CPE: inactive

How did NC(N)=N/N=C/c1ccc(OCc2ccc(Cl)cc2)cc1 do in these assays?
CYP2C19 inhib: inactive; CYP2C9 inhib: inactive; CYP2C19 act: inactive; CYP2C9 act: inactive; Measles CPE: inactive
